The structures appear in SMILES notation. Out of some 16,000 compounds screened, about 5,800 (36%) were called active. Inconclusive results (about 23%) are left out. The list shows a part of the results. Unmarked numbers belong to inactive results. Calls follow the shape of the dose curve; as a rule, active = well fitted curve in the direction sought with a large enough effect; inconclusive = small, poorly fitted or top-dose-only effect, or effect the other way; inactive = no such curve, though single readings can be large or run the other way.
% is scaled to controls: 0 for no effect and ±100 for the full control effect.

Cytochrome P450 2C19 (Homo sapiens), sequence (P33261 whole entry, looked up): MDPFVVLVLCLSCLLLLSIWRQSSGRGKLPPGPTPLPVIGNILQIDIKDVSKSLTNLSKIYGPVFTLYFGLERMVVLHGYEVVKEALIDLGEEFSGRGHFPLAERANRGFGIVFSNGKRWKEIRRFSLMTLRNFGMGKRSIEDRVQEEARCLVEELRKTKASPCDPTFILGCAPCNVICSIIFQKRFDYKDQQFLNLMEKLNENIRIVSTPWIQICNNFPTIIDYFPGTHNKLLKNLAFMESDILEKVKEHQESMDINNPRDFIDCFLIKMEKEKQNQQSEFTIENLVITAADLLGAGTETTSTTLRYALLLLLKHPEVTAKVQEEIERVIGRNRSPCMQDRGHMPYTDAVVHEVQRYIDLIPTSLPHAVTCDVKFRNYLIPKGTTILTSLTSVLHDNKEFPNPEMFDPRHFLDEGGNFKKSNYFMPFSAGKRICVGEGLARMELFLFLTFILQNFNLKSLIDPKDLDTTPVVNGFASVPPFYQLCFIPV

This assay addresses Cytochrome P450 2C19 (Homo sapiens) (UniProt P33261). Kind of assay: Cytochrome panel assay with activity outcomes. The conditions noted are these: recombinant CYP, pro-luciferin dealkylation, luminescence, p450-cyp2c19; series mostly up to 57.1 µM; activity, negative = inhibition: at the top concentration.
Turning to `CN1CCN(c2nc(-c3ccccc3C(F)(F)F)nc3ccccc23)CC1`, the “activity, negative = inhibition” value is -31.9%.
With `CN(C)CN1CSC(=S)N(CN(C)C)C1`, the concentration at half-maximal activity (AC50) was 3.16 µM (active).
In the case of `Cc1c(C)n(C)c2ccc(C(=O)Nc3cccc4ccccc34)cc12`, the AC50 was 3.55 µM (active).
As for `Brc1ccc(-c2csc(N3CCC(c4ccccc4)C3)n2)cc1` (stereo not drawn), the AC50 was 10 µM (active).
On the same count and under the same terms, under `Cn1c(=O)cc(OCCCC(=O)N2CCN(c3ccccc3)CC2)c2ccccc21` stands 1.26 µM (active); under `COc1ccc2[nH]cc(CCNc3nc(-c4cccnc4)nc4ccccc34)c2c1`, 0.501 µM (active).
For the compound `O=C(c1cnccn1)N1CCC2(CC1)CCN(c1ccccn1)CC2`, the “activity, negative = inhibition” value is -16.2%.
As for `COc1cc(/C=C(/NC(=O)c2ccccc2)C(=O)Nc2ccccc2)c([N+](=O)[O-])cc1OC`, the AC50 is 15.8 µM (active).
Consider `COc1ccc(CNc2nc(-c3ccc4c(c3)OCO4)nc3ccccc23)c(OC)c1`, for which the AC50 is 7.94 µM (active).
With `Cc1ccc(NC(=O)CSCC(=O)Nc2ccc(N3CCOCC3)c(Cl)c2)cc1`, the AC50 was 14.1 µM (active).
Same read-out and setting: under `CN(Cc1ccco1)c1ccnc(-c2cccnc2)n1` stands 6.31 µM (active).
Consider `COC(=O)CSc1ncc(OC)c(OC)n1`, for which the “activity, negative = inhibition” value was 4.64%.
In the case of `COc1ccc(CNC(=O)C(c2ccc(C)cc2)N(Cc2cccs2)C(=O)c2ccc3c(c2)OCCO3)cc1` (stereo not drawn), the AC50 was 2.82 µM (active).
Same read-out and setting: for `O=S(=O)(c1ccccc1)N1N=C(c2cccs2)CC1c1ccc(Br)cc1` (stereo not drawn) the value was 2 µM (active); for `COc1ccc(S(=O)(=O)N(CC(=O)N2CCCC2)Cc2ccccc2)cc1`, 5.62 µM (active); for `COc1ccccc1-c1cncnc1NCc1cccc(C)c1`, 0.398 µM (active).
For the compound `Cn1sc(NC(=O)c2ccccc2)nc1=O`, the “activity, negative = inhibition” value is -23.1%.
Consider `CS(=O)(=O)Nc1cccc(-c2nc(N3CCNCC3)c3ccccc3n2)c1`, for which the “activity, negative = inhibition” value is -31.6%.
Consider `Nc1nc(-c2cccnc2)cc(-c2cc(-c3cccnc3)nc(N)n2)n1`, for which the activity, negative = inhibition is -16.6% [at 11.4 µM].
As to `CCN1C(=O)[C@H]2[C@H]3[C@H](O)[C@H](O)C/C(=N/OCC(C)C)[C@H]3CC[C@@H]2C1=O`, the activity, negative = inhibition is 28.2% [at 11.4 µM].
On the same count and under the same terms, for `Cc1ccc(S(=O)(=O)N2CCC(C(=O)NCCCOC(C)C)CC2)cc1` the value was -28.9%.
The same measure, in the same setting: under `CC(C)=CCC/C(C)=C/CO/N=C1/C[C@@H](O)[C@@H](O)[C@@H]2[C@@H]3C(=O)N(C(C)(C)C)C(=O)[C@H]3CC[C@@H]12` stands -29.1% [at 11.4 µM]; under `COc1ccc(C(=O)CCN(C)C)c2ccccc12`, -37.3% [at 11.4 µM]; under `COc1ccc(C(=O)N2CCC3(CCN(C)CC3)CC2)cc1`, -7.06%.
As for `C=CCn1c(SC(C)C(=O)NCc2ccc3c(c2)OCO3)nc2scc(-c3ccccc3)c2c1=O` (stereo not drawn), the AC50 is 2 µM (active).
In the case of `O=C(c1ccncc1)N1CCC2(CC1)CN(Cc1cc(C(F)(F)F)cc(C(F)(F)F)c1)C2`, the “activity, negative = inhibition” value was 3.88%.
The same measure, in the same setting: for `Cc1ccc(-c2ccc(=O)n(CC(=O)NCCN(C)C)n2)cc1` the value was -0.291%.
On to `COc1ccc(Oc2c(Cl)cnn(-c3ccccc3)c2=O)cc1`, for which the AC50 was 2.24 µM (active).
Take `Cc1c(NCc2cc(Cl)ccc2O)c(=O)n(-c2ccccc2)n1C`: the AC50 was 5.62 µM (active).
On the same count and under the same terms, for `O=S(=O)(c1ccccc1)N1CCC[C@@]2(CCN(c3ccccc3)C2)C1` the value was 0.316 µM (active).
As to `Nc1nc(Nc2ccccc2)nc2c1ncn2[C@@H]1O[C@@H](CO)[C@H](O)[C@@H]1O`, the “activity, negative = inhibition” value is 13.2%.
Same read-out and setting: under `COCCNC(=O)Cn1cnc2ccc(S(=O)(=O)N3CCC(C)CC3)cc2c1=O` stands -16.1%; under `CC1(C)Cc2c(sc3c2C(=O)N(c2ccccc2)C2=NCCN23)CS1`, -11.2%.
Take `COc1ccc(N2C(=O)CSC2c2cccc(F)c2)c(OC)c1` (stereo not drawn): the AC50 is 11.2 µM (active).
In the case of `CC(=O)O[C@H]1C2=CO[C@H](C)[C@H]3[C@H]4C5=C([C@H](O)[C@H]6O[C@@H]6C5=O)[C@H](O[C@H]4C)[C@@]23C(=O)[C@H]2O[C@@H]21`, the activity, negative = inhibition was 11.4% [at 11.4 µM].
Turning to `CC1(C)O[C@H]2[C@@H](c3[nH]nc4c(=O)[nH]c(=O)[nH]c34)OC[C@H]2O1`, the “activity, negative = inhibition” value is 9.71% [at 11.4 µM].
`CC1CCc2c(C(=O)Nc3nccs3)csc2C1` (stereo not drawn): the AC50 was 2.82 µM (active).
In the case of `O=C(O)C[C@H](Cc1ccccc1)C(=O)O`, the activity, negative = inhibition was -9.67% [at 11.4 µM].
Still for that read-out and setting: for `c1ccc2c(NC3CCNCC3)nc(-c3ccoc3)nc2c1` the value was 15.9%; for `COc1ccc(COC(=O)N/N=C2/C[C@@H](O)[C@@H](O)[C@@H]3[C@@H]4C(=O)N(c5cccc(Oc6ccccc6)c5)C(=O)[C@H]4CC[C@H]23)cc1`, -11% [at 11.4 µM].
Consider `O=c1c(-c2cccc(F)c2)nc2cncnc2n1Cc1ccccc1Cl`, for which the AC50 is 0.794 µM (active).
On to `CC1CCN(C(=O)c2ccc(COc3ccccc3Cl)o2)CC1`, for which the AC50 is 8.91 µM (active).
Still for that read-out and setting: for `O=C(c1cccc(F)c1)N1CCC2(CCCN(c3ncccn3)C2)CC1` the value was 6.31 µM (active).
In the case of `COc1ccc(-n2c(=O)c(-c3ccc(F)cc3)nc3cncnc32)cc1`, the “activity, negative = inhibition” value was -4.36%.
Same read-out and setting: under `COc1ccccc1CN1CC2(CCN(S(C)(=O)=O)CC2)C1` stands 20.8%; under `Nc1ccc(-c2ccc(Nc3cc(S(=O)(=O)O)c(N)c4c3C(=O)c3ccccc3C4=O)cc2)c(S(=O)(=O)O)c1`, -36% [at 11.4 µM].
The same measure, in the same setting: for `N#Cc1cccc(-c2nc3cnc(N4CCNCC4)nc3n(C3CC3)c2=O)c1` the value was -6.27%.
In the case of `COc1cc2c(cc1OC)C(C(=O)N1CCOCC1)C(c1cccs1)N(C)C2=O` (stereo not drawn), the “activity, negative = inhibition” value is 9.22%.
Regarding `CN(CCO)Cc1ncccc1O`, the activity, negative = inhibition was 42.9% [at 11.4 µM].
For the compound `CCc1ccc(C(=O)CN(C#N)c2nc(C)cc(C)n2)cc1`, the AC50 was 10 µM (active).
`COC(=O)c1cc(OC)c(OC)cc1NC(=S)N1CCN(C)CC1`: the “activity, negative = inhibition” value was -13.3%.
Same read-out and setting: under `Cn1c(=O)c(-c2cccs2)nc2cncnc21` stands -45.6%.
Turning to `O=C(CSc1nc2ccccc2o1)NC(=O)NCc1ccccc1`, the AC50 was 3.55 µM (active).
On to `Cc1cccc(CNc2ncncc2-c2cccc(C#N)c2)c1`, for which the AC50 is 3.98 µM (active).
For `COC(=O)c1c(-c2ccc3ccccc3c2)csc1NC(=O)Cc1ccc(OC)c(OC)c1`, the AC50 was 1.41 µM (active).
As to `C[N+](C)(N)Cc1csc(-c2ccc(Cl)cc2)n1`, the activity, negative = inhibition is 8.52% [at 11.4 µM].
Same read-out and setting: under `O=C1c2ccccc2-c2ccc(N(Cc3ccc(Br)cc3)Cc3ccc(Br)cc3)cc21` stands -10.9% [at 11.4 µM].
For the compound `O=[N+]([O-])c1ccc(/C=N/n2c(COc3ccccc3)n[nH]c2=S)cc1`, the AC50 was 11.2 µM (active).

The values above are taken from PubChem BioAssay AID1851 (National Center for Advancing Translational Sciences (NCATS), 2009).
